Results on 110 compounds are retold here after PubChem BioAssay AID2289 (National Center for Advancing Translational Sciences (NCATS), 2010).

SMILES strings stand for the structures. Where “and” joins values, the source holds several entries; their conditions need not be identical. Equal values may be shown once. Out of some 340,000 compounds screened, about 3,300 (0.97%) were called active. Another 9% or so got no clear call; they are omitted. Calls follow the shape of the dose curve; as a rule, active = well fitted inhibition curve with a large enough effect; inconclusive = small, poorly fitted or top-dose-only effect, or effect the other way; inactive = flat fitted curve, though single readings scatter. The list shows a part of the results.
Potency is read from the fitted curve at half-maximal effect.

This experiment is described as follows: qHTS Assay for Modulators of miRNAs and/or Inhibitors of miR-21. Also: nearly all actives have a fitted effect of over 55% in size. As to conditions: HeLa miR-21-FLuc reporter, luciferase luminescence, 48 h; actives lower the signal. In a few lines:
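Luminescence from a firefly luciferase reporter carrying a miR-21 binding site downstream, stably expressed under a CMV promoter in HeLa cells that make miR-21 endogenously, reports miRNA modulation after 48 h compound exposure up to approximately 40uM final.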
In general terms: qHTS replaces the single test concentration by a dilution series.
`CCOC(=O)/C(C#N)=C/Nc1ccccc1OC`: the Potency was 5.21 µM (active).
With `O=C(Nc1cc2c(cc1C(=O)O)OCCCO2)c1ccc(C(F)(F)F)cc1` the figure was 7.36 µM (active); with `CCC(=O)N1CCC(c2ccc(OC)cc2)=N1`, 13.1 µM (active).
As for `Cn1c(NC(=O)CCc2ccccc2)cc(=O)n(C)c1=O`, the Potency is 3.69 µM (active).
With `Cc1cc(C(=O)Nc2ccc3ccccc3c2)oc1C` the figure was 0.293 µM (active).
With `O=C(CSc1ncnc2ccccc12)c1ccc2c(c1)OCCO2` the figure was 2.07 µM (active).
With `CC1CCN(C(=O)Cn2nnc(-c3cccs3)n2)CC1` the figure was 7.36 µM (active); with `Cc1ccccc1-c1ncnn1-c1sc2c(c1C#N)CCCCC2`, 1.31 µM (active).
`O=C(c1ccco1)N1CCN(C(c2ccccn2)c2nnnn2C2CCCC2)CC1` (stereo not given): the Potency was 7.36 µM (active).
As to `COc1cc(Cl)ccc1OCc1cc(C(=O)N(C)CC2CCCCO2)no1` (stereo not given), the Potency is 10.4 µM (active).
With `Cc1nc(COC(=O)c2c(C)nn(-c3ccccc3)c2C)cs1` the figure was 16.5 µM (active); with `CC(=O)Nc1ccc(C(=O)NCCc2ccccc2)cc1`, 7.36 µM (active).
Turning to `COc1ccc(-c2cc(=O)c3ccccc3o2)cc1`, the Potency is 5.85 µM (active).
With `O=c1cc(-c2ccccc2F)oc2ccccc12` the figure was 5.21 µM (active).
With `Fc1cccc2sc(Nc3nc4cc5c(cc4s3)OCO5)nc12` the figure was 3.69 µM (active); with `Fc1cccc2sc(Nc3nc4cc5c(cc4s3)OCCO5)nc12`, 0.208 µM (active); with `O=C(O)c1ccc(N=Nc2c(O)[nH]c3ccc(Br)cc23)cc1`, 3.69 µM (active).
For the compound `O=C(O)c1ccc(N=Nc2c(O)[nH]c3cc(Cl)ccc23)cc1`, the Potency was 0.165 µM (active).
The result for `COc1cc2c(cc1OC)-c1cc(Nc3ccc4c(c3)OCCO4)nc(=O)n1CC2` reads 8.26 µM (active).
With `CCc1nc2oc3ccccc3c(=O)c2c(=O)n1-c1ccc(C)cc1` the figure was 1.65 µM (active).
With `Cc1cc(C)n2c(nc3ccccc32)c1C(=O)NN` the figure was 10.4 µM (active).
In the case of `Fc1ccc2nc(N3CCOCC3)sc2c1`, the Potency was 16.5 µM (active).
With `Clc1ccc(-c2nsc(N3CCOCC3)n2)c(Cl)c1` the figure was 1.04 µM (active); with `Clc1cc(Cl)c2nc(N3CCOCC3)sc2c1`, 16.5 µM (active); with `Nc1nc2c(Cl)cc(Cl)cc2s1`, 18.5 µM (active).
On to `Fc1ccc2nc(N3CCCC3)sc2c1`, for which the Potency was 4.14 µM (active).
The result for `O=C(/C=C/c1ccc2c(c1)OCO2)c1ccc[nH]1` reads 3.69 µM (active).
With `COc1ccc(/C=C/C(=O)c2ccc[nH]2)cc1OC` the figure was 5.21 µM (active); with `COc1ccc(/C=C/C(=O)c2ccc[nH]2)c(OC)c1OC`, 14.7 µM (active).
The result for `CC(C)CCNC(=O)c1ccc(-c2ccccc2)cc1` reads 8.26 µM (active); that for `CC(C)CCNC(=O)C(=O)Nc1ccccc1`, 2.07 µM (active); that for `CC(CCc1ccccc1)NC(=O)C(=O)Nc1ccccc1` (stereo not given), 1.65 µM (active).
With `O=C(NCc1ccccn1)C(=O)Nc1ccccc1`, the Potency is 6.56 µM (active).
The result for `CS(=O)(=O)c1cnc2c(-c3ccc(F)cc3)cnn2c1N` reads 1.85 µM (active); that for `CS(=O)(=O)c1cnc2c(-c3ccsc3)cnn2c1N`, 5.21 µM (active).
On to `O=C(c1ccccc1)c1ccc2c(c1)OCCCO2`, for which the Potency is 2.07 µM (active).
The result for `O/N=C(/CCc1ccccc1)c1ccc2c(c1)OCCO2` reads 7.36 µM (active); that for `O=C(CCc1ccccc1)c1ccc2c(c1)OCCCO2`, 3.69 µM (active).
For the compound `Cc1cc(O)c(C(=O)Cc2csc(C)n2)c(O)c1`, the Potency was 5.85 µM (active).
The result for `Cc1oncc1-c1csc(-c2ccccc2)n1` reads 5.21 µM (active); that for `O=C1C2C(C(=O)N1/N=C/c1cccc([N+](=O)[O-])c1)C1C=CC2C12CC2` (stereo not given), 18.5 µM (active); that for `O=C(Cn1c(/C=C/c2ccccc2)nc2ccccc21)Nc1ccc(F)cc1`, 5.21 µM (active).
With `Cc1cccc(NC(=O)Cn2c(/C=C/c3ccccc3)nc3ccccc32)c1` the figure was 5.85 µM (active); with `O=C1CC(c2ccc3c(c2)OCCO3)Oc2ccccc21` (stereo not given), 14.7 µM (active); with `COc1ccc(C2CC(=O)c3ccccc3O2)cc1` (stereo not given), 16.5 µM (active).
With `O=C1CC(c2ccc3c(c2)OCCO3)Oc2ccc([N+](=O)[O-])cc21` (stereo not given) the figure was 0.261 µM (active); with `Cc1ccc2c(c1)OC(c1ccc3c(c1)OCCO3)CC2=O` (stereo not given), 16.5 µM (active).
Take `CC(C)c1nc(C#N)c(NN)o1`: the Potency was 16.5 µM (active).
The result for `N/C(=N\OC(=O)/C=C/c1ccccc1Cl)c1cccnc1` reads 2.07 µM (active); that for `N/C(=N\OC(=O)/C=C/c1ccccc1Cl)c1ccncc1`, 0.414 µM (active).
The result for `COc1ccc(-n2nc3cc(C)c(N)c(Br)c3n2)cc1` reads 4.14 µM (active); that for `CC1CCC/C(=N\Nc2ccc(Cl)c(C(=O)O)c2)C1` (stereo not given), 6.56 µM (active).
The result for `O=[N+]([O-])c1ccc2cn(-c3ccccc3)nc2c1` reads 1.65 µM (active).
Turning to `Cc1ccccc1/C=N/Nc1ncnc2nc[nH]c12`, the Potency is 6.56 µM (active).
With `Fc1ccccc1/C=N/Nc1ncnc2nc[nH]c12` the figure was 5.21 µM (active); with `C(=N\Nc1ncnc2nc[nH]c12)/c1cccs1`, 4.14 µM (active).
Consider `Cc1ccsc1/C=N/Nc1ncnc2nc[nH]c12`, for which the Potency was 3.29 µM (active).
Regarding `N/C(=N\N=C\c1ccc(O)c(O)c1)c1nonc1N`, the Potency was 8.26 µM (active).
The result for `COc1ccccc1/C=N\N=C(\N)c1ccccn1` reads 2.07 µM (active).
The result for `COc1ccc(/C=N/N=C(\N)c2nonc2N)cc1OC` reads 7.36 µM (active); that for `COc1cccc(/C=N/N=C(\N)c2nonc2N)c1O`, 3.69 µM (active).
The result for `N/C(=N\N=C\c1ccc(Br)o1)c1nonc1N` reads 3.29 µM (active).
As for `Cc1cccc(OCc2cc(-c3ccccc3)no2)c1C`, the Potency was 7.36 µM (active).
With `COc1ccccc1OCc1cc(-c2ccccc2)no1`, the Potency was 3.69 µM (active).
The result for `Cc1ccc(-c2cc(N)n(-c3ccc(C)cc3)n2)cc1` reads 11.7 µM (active) and 1.85 µM (active); that for `Cc1ccc(-c2cc(N)n(-c3ccc(F)cc3)n2)cc1`, 4.14 µM (active); that for `O=C(O)c1cc(-c2ccc(C(F)(F)F)cc2)nc2n[nH]c(-c3ccccc3)c12`, 0.585 µM (active).
On to `COc1ccc(-c2csc(-c3cccs3)n2)cc1OC`, for which the Potency is 6.56 µM (active).
The result for `COc1ccc(-c2nc(-c3ccc(O)cc3O)cs2)cc1OC` reads 5.85 µM (active); that for `COc1ccc(-c2csc(-c3cccs3)n2)c(OC)c1`, 1.04 µM (active); that for `COc1ccc(-c2ccc3ccccc3n2)cc1OC`, 2.07 µM (active).
For `COc1ccc(Nc2nc(-c3cccs3)cs2)c(OC)c1`, the Potency was 1.04 µM (active).
With `Cc1ccc(/C=C2\OC(=O)c3ccccc32)cc1` the figure was 3.69 µM (active); with `O=C(O)c1cc(N/N=C/c2ccc(N3CCOCC3)cc2)ccc1Cl`, 2.07 µM (active).
With `O=C(O)c1cc(N/N=C/c2ccc3c(c2)OCCO3)ccc1Cl` the figure was 0.293 µM (active).
As for `CSc1nsc(N/N=C/c2ccc3c(c2)OCO3)c1C#N`, the Potency is 0.826 µM (active).
The result for `Clc1ccccc1N/N=C/c1ccc2c(c1)OCO2` reads 2.93 µM (active); that for `CN(C)c1ccc(/C=C/C(=O)c2ccccc2O)cc1`, 4.14 µM (active); that for `CN(C)c1ccc(C(=O)/C=C/c2ccccc2)cc1`, 5.21 µM (active).
With `O=C1C(C=Nc2ccc(F)cc2)=C(O)c2ccccc21` the figure was 2.07 µM (active).
Take `Cn1ccsc1=NC(=O)c1cccc(OC(F)F)c1`: the Potency is 2.33 µM (active).
With `COC(=O)c1ccc(C(=O)N=c2sccn2C)cc1` the figure was 4.14 µM (active); with `Cn1ccsc1=NC(=O)c1ccc(S(=O)(=O)C(F)F)cc1`, 7.36 µM (active).
With `Cc1cccc(C(=O)N=c2sccn2C)c1[N+](=O)[O-]` the figure was 4.65 µM (active).
The result for `Cn1ccsc1=NC(=O)c1ccc(OC(F)(F)F)cc1` reads 4.65 µM (active).
Regarding `CCCCOc1ccc(C(=O)N=c2sccn2C)cc1OC`, the Potency was 4.65 µM (active).
With `CCCCc1ccc(-c2ccc(Br)cc2)nc1` the figure was 3.69 µM (active).
The result for `CCCCCc1ccc(-c2ccc(C(=O)Oc3ccc(C(=O)OC)cc3)cc2)nc1` reads 0.656 µM (active); that for `CCCCCc1ccc(-c2ccc(Br)cc2)nc1`, 3.69 µM (active); that for `CCCOc1ccc(-c2nnc(N)s2)cc1`, 5.21 µM (active).
With `CCCCOc1ccc(-c2nnc(N)s2)cc1` the figure was 14.7 µM (active).
On to `CCCCCc1ccc(-c2nnc(N)s2)cc1`, for which the Potency is 16.5 µM (active).
Turning to `COc1cc(-c2cc(=O)c3ccccc3o2)ccc1O`, the Potency is 8.26 µM (active).
As for `COc1cc(-c2cc(=O)c3c(O)cc(O)cc3o2)ccc1O`, the Potency is 4.14 µM (active).
Regarding `CCS(=O)(=O)n1nc(-c2ccc(Cl)cc2)nc1SCc1ccccc1`, the Potency is 8.26 µM (active).
`CC(=O)c1cc(C#N)c(SCc2ccccn2)nc1C`: the Potency is 7.36 µM (active).
The result for `CC(=O)c1cc(C#N)c(SCc2ccccc2)nc1C` reads 13.1 µM (active); that for `CC(=O)c1cnc2nc(SCc3ccccc3)nn2c1C`, 5.21 µM (active); that for `C=CCNCCCCOc1ccc(OCc2ccccc2)cc1`, 7.36 µM (active).
The result for `CC(O)CNCCCCOc1ccc(OCc2ccccc2)cc1` (stereo not given) reads 9.27 µM (active); that for `COCCCNCCCCOc1ccc(OCc2ccccc2)cc1`, 18.5 µM (active); that for `CC(C)(C)C1(C)OC(=O)C(=Cc2ccc(OCC(=O)Nc3ccccc3)cc2)C(=O)O1` (stereo not given), 11.7 µM (active).
Regarding `Cc1ccc(C(=O)NCc2ccc3c(c2)CCO3)cc1C`, the Potency was 10.4 µM (active).
The result for `COC(=O)c1ccc(N=NN2CCCCCC2)cc1` reads 5.85 µM (active); that for `O=C(O)c1cccc(N=NN2CCCCCC2)c1`, 0.165 µM (active); that for `COC(=O)c1ccc(N=NN2CCOCC2)cc1`, 7.36 µM (active).
For the compound `COC(=O)c1ccc(N=NN2CCCCC2)cc1`, the Potency was 7.36 µM (active).
For `Cc1cc(C(F)(F)F)c(C#N)c(SCC(=O)Nc2nc3cc(Br)ccc3s2)n1`, the Potency is 3.69 µM (active).
With `CCc1ccc(NC2Nc3cc(C)nn3S2)cc1` (stereo not given) the figure was 1.65 µM (active); with `Cc1ccc(NC2Nc3cc(C)nn3S2)c(C)c1` (stereo not given), 6.56 µM (active).
